Reference: PubChem BioAssay AID504799 (The Scripps Research Institute Molecular Screening Center, 2011)
The list shows a part of the results. The source made the active and inactive calls.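 The calls were made as follows: active = mean activation over triplicate runs exceeds the adjusted cutoff derived for the parent primary screen (cut at about 19% in these data); inactive = the rest.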

Assay: FP signal interference without PKA proteins, confirmation, artefact control for PKA-R1A activator project, biochemical, fluorescence polarization, triplicate (AID 504799);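 also: no PKA protein present so any polarization rise reflects compound interference; 0% = tracer peptide mix alone and 100% = mix with added PKA catalytic subunit; higher means stronger polarization artifact and likely false positive in parent screen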
Conditions: Cy5-IP20 peptide alone, fluorescence polarization artifact counterscreen; at 11.4 µM; hits give high values

Row | SMILES | activation
1 | CCC(Oc1ccccc1C)C(=O)Nc1ccc(S(=O)(=O)Nc2cc(C)on2)cc1 (stereo not given) | 2.96% (inactive)
2 | COc1ccc(NC(=O)c2ccc(C#CC(C)(C)O)cc2)cc1 | -2.01% (inactive)
3 | O=C(Nc1ccc2c(c1)[C@@H]1C[C@@H](CC(=O)N3CCCCC3)O[C@@H](CO)[C@@H]1O2)NC1CCCCC1 | 3.18% (inactive)
4 | COc1ccccc1N1CC(C(=O)Nc2nnc(SCC(=O)NC(C)C)s2)CC1=O (stereo not given) | -0.21% (inactive)
5 | Cc1ccc2nc3c(cc(C(=O)NCCc4ccccc4)c(=N)n3CC3CCCO3)c(=O)n2c1 (stereo not given) | 4% (inactive)
6 | N#Cc1ccccc1CN1C(=O)S/C(=C/c2cccn2-c2cccc(C(=O)O)c2)C1=O | 19.3% (active)
7 | CCCC(=O)Nc1ncnc2c1ncn2[C@@H]1O[C@@H]2OP(=O)(O)OC[C@H]2[C@H]1OC(=O)CCC | 0.15% (inactive)
8 | CN(C(=O)CSc1nnc(Nc2ccccc2)s1)C1CCS(=O)(=O)C1 (stereo not given) | 0.22% (inactive)
9 | COc1ccc(CNc2nnnn2C)cc1 | 3.5% (inactive)
10 | CCOc1cc(C(=O)Nc2c(C)ccc3nsnc23)cc(OCC)c1OCC | 3.5% (inactive)
